This is part of a sample that, as a whole, favours compounds with a hit. Of some 83,000 tested, about 20% had one in any assay.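 Percent growth is the endpoint: 0 to 100 indicates growth inhibition (40 means 60% inhibition), 0 means no net growth, and negative values indicate cell death.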 Values without a mark were called inactive. Active and inactive are the calls of the source.

In the assay the test system is NCI-H322M lung. As to the kind of experiment: NCI-60 one-dose screen, 48 h (100 = growth as untreated, 0 = no growth, -100 = all killed). The conditions noted are these: 10 µM unless noted. Here is the method:
Growth inhibition of the NCI-H322M human Non-Small Cell Lung tumor cell line is measured as a screen for anti-cancer activity. Cells are grown in 96 well plates and exposed to the test compound for 48 hours. Compounds are tested at a single concentration, which is 10^-5 M for most compounds. The reported endpoint is percent growth (GI% or GIPRCNT), where numbers from 0 - 100% represent growth inhibition, and numbers from -100% - 0 represent cell death. For example, a value of 40 represents 60% growth inhibition. A value of 0 means no net growth occurred over the course of the experiment. A value of -40 indicates 40% of cells at the beginning of the experiment died by the end of the experiment. A value of -100 means all cells are dead at the end of the experiment.
NCI-60 Human Tumor Cell Lines Screen was performed using the standard one-dose NCI protocol, which is described in more detail at https://dtp.cancer.gov/discovery_development/nci-60/default.htm.
Compounds with GIPRCNT values below 10 were considered active. Activity score was based on GIPRCNT using the following formula: […]
Score is 0 for GIPRCNT values of 100 or above, 50 for GIPRCNT values of 0, and 100 for GIPRCNT values of -100.
For `CCCCCC(=O)Oc1ccc(/C(=C(\C)c2ccccc2)c2ccc(OCCN3CCCCC3)cc2)cc1`, the growth is 83.8%.

Take `N#Cc1c(NCc2ccccc2I)sc2c1CCCCC2`: the growth was 89.9%.

In the case of `N#CC(C(=O)/C(=N/NC(=O)c1ccccc1O)C(C#N)c1ccccc1)c1ccccc1` (stereo not given), the growth was 68.4%.

As to `CCN(CC)c1ccc(/C=N/NC(=O)CSc2nc3ccccc3c(=O)n2CCc2ccc(S(N)(=O)=O)cc2)c(O)c1`, the growth was 29.4%.

For the compound `COc1ccc(C(=O)c2cc(C)c(OC)c(C)c2)c(OC)c1OC(=O)C(Cl)Cl`, the growth is 42.8%.

On to `COc1ccc(C(=O)CSc2nc(-c3cc(OC)ccc3OC)cc(-c3ccc(Cl)cc3)c2C#N)cc1`, for which the growth is 67.9%.

With `O=C(CCN1CCCC1)Nc1ccc2c(NCCc3ccccc3)c3ccccc3nc2c1`, the growth is -19% (active).

Regarding `CC(=O)O[C@H]1Cc2c([nH]c3ccccc23)[C@@H](c2ccc(Cl)cc2)N1C(=O)CCNC(C)(C)C`, the growth was 65.9%.

As for `C=C(C)[C@@H]1CC[C@]2(CN)CC[C@]3(C)[C@H](CC[C@@H]4[C@@]5(C)CCCNC(C)(C)[C@@H]5CC[C@]43C)[C@@H]12`, the growth is -42.7% (active).

In the case of `Cc1cc2nc3c4cc([N+](=O)[O-])ccc4n(CCN(C)C)c3nc2cc1C`, the growth is -15.1% (active).

Turning to `COc1ccccc1NC(=O)C1CC(c2ccc(F)cc2)=NO1` (stereo not given), the growth is 102%.

`CN1C(N2CCN(S(=O)(=O)c3ccccc3)CC2)=NS(=O)(=O)c2ccccc21`: the growth was 82.6%.

For `COc1cc(/C=C/C(=O)c2nc3cc(F)ccc3nc2C)cc(OC)c1OC`, the growth was 102%.

`COc1ccc(C(=O)C2C(C#N)C(C#N)C3C=Cc4ccccc4N32)cc1` (stereo not given): the growth is 53.5%.

Consider `Cc1nc(N)nc(N[C@@H](C)c2nc3cccc(NCc4ccc(C(=O)NO)cc4)c3c(=O)n2-c2ccccc2)n1`, for which the growth is 80.1%.

In the case of `C/C=C(\C)C(=O)NC1=CC[C@@]2(C)C(=CCC3C2CC[C@@]2(C)C3CC[C@@H]2C(C)N(C)C)C1=O` (stereo not given in full), the growth was 36.9%.

On to `CC(C)(C)CC(C)(C)n1nnnc1C(NC12CC3CC(CC(C3)C1)C2)c1ccccc1` (stereo not given), for which the growth was 105%.

For `CCOC(=O)c1ccc2c(c1)ncn2-c1ccc(NC(=O)Nc2cccc(C)c2)cc1`, the growth is 87.9%.

`O=[N+]([O-])CC(c1ccccc1)c1c[nH]c2ccccc12` (stereo not given): the growth is 97.6%.

In the case of `O=C(NO)c1ccc(-n2nc(-c3ccccc3)c3ccccc32)cc1`, the growth was 46.9%.

For `O=C1c2c(c3c4cccc(F)c4[nH]c3c3ccc4ccccc4c23)C(=O)N1O`, the growth was 64%.

Take `CCOC(=O)Oc1c(OC)cc(C(=O)c2ccc(OC)c(OC(=O)CCl)c2OC)cc1OC`: the growth was 45.2%.

`C#Cc1cccc(NC(=O)c2cccc(NC(=O)CCl)c2)c1`: the growth is 58.8% [8.25 µM].

As to `CCN(CC)CCOc1ccc(NC(=O)C(C(C)C)N2C(=O)/C(=C/c3ccc(Br)cc3)SC2=S)cc1` (stereo not given), the growth is 99.8%.

Consider `COCc1cnccc1NC1CCCCCC1`, for which the growth is 98.6%.

As for `COc1cc(CC(=O)n2ncc3ccc(N)cc32)cc(OC)c1OC`, the growth is 88.5%.

As for `Brc1ccc2[nH]cc(-c3cncn3CCc3ccccc3)c2c1`, the growth is 74.3%.

Regarding `NC(=NCc1ccccc1)C(N=Nc1ccccc1)C(=O)NCc1ccccc1` (stereo not given), the growth was 101%.

With `CCCCN1C=CCN(CCCC)C1`, the growth is 75%.

As for `CCCCC/C=C/C(C)=C/C1CC(C)C/C=C/CCC(O)C(OC(N)=O)CCC(C)CC(O)C(C)C(=O)O1` (stereo not given), the growth is 101%.

In the case of `O=c1ccc(-c2nc(N3CCOCC3)c3ccccc3n2)c[nH]1`, the growth is 92.3%.

With `COc1cc(F)c(/C=C/c2cc(/C=C/c3cc(OC)c(OC)cc3F)on2)cc1OC`, the growth was 96%.

Take `CN(C)c1ccc(C2C(C#N)=C(/N=C/c3ccccc3)Oc3c2ccc2ccccc32)cc1` (stereo not given): the growth was 98.5%.

As for `CCCOc1ccc(/C=N/Nc2cc(C)nc3ccc(Br)cc23)cc1`, the growth was 94.5%.

As to `COc1cc2cc(Oc3cccc(NC(=O)Nc4cc(C(F)(F)F)cc(C(F)(F)F)c4)c3)c(C)nc2cc1OC`, the growth was 14.9%.

As to `NC(=O)Nc1ccc(-n2cnc3cc(-c4ccc(O)cc4)ccc32)cc1`, the growth was 101%.

In the case of `CCCCCC(=O)Oc1ccc(/C(=C(/C)Cc2ccc(OC)cc2)c2ccc(OCCCN(C)C)cc2)cc1`, the growth was 92.1%.

On to `O=C(c1nc2ccccc2[nH]1)C1C(c2ccc(Br)cc2)C2CC3CCCC[C@H]3N2[C@@]12C(=O)Nc1cc(Cl)ccc12` (stereo not given in full), for which the growth was 56.1%.

For `CC(=O)O[C@@H]1C2CCC3C(CC[C@@]4(C)C3CC[C@@H]4C(C)N(C)C)[C@@]2(C)CC[C@@H]1NC(=O)C=C(C)C` (stereo not given in full), the growth is 13.1%.

For the compound `COc1cc(NC(=O)CSc2nc3ccc(C)cc3c(=O)n2Cc2ccccc2)cc(OC)c1OC`, the growth was 63.4%.

Values taken from PubChem BioAssay (NCI).
